Measurements reported in PubChem BioAssay (Tox21).
Records with an inconclusive call do not appear. Where a call stands in place of a potency, no number is given. Activity calls are given as the source filed them. Calls come from the whole dose curve; as a rule, active = well fitted activation curve with a large enough effect in the repeat runs; inconclusive = weak or mixed curves; inactive = flat fitted curve, though single readings scatter.

Test: A CellTox Green Cytotoxicity Assay to monitor cytotoxicity in HEK293 cells - 16 hour (AID 1224888); note: nearly all actives have a fitted effect of over 35% in size
Details: CellTox Green fluorescence; series mostly up to 76.8 µM
From the text: National Center for Advancing Translational Sciences [NCATS]
NIH Chemical Genomics Center [NCGC]
U.S. Environmental Protection Agency [EPA]
National Institutes of Environmental Health Sciences [NIEHS]
National Toxicology Program [NTP]
Cell-based models are critical for drug discovery. Determining the natural cytotoxic effects resulting from test compounds is an essential research activity. A CellTox Green Cytotoxicity Assay to monitor cytotoxicity in real time of continues cell culture during 40 hours of the compound treatment was used to screen Tox21 10K library compounds in Hek293 cells. CellTox Green Cytotoxicity Assay is a nonlytic, homogeneous, biofluorescent method to measure cytotoxicity in cell culture after experimental manipulation. The assay system uses a proprietary asymmetric cyanine dye that is excluded from viable cells but preferentially stains the dead cell's DNA. […] Viable cells produce no appreciable increases in fluorescence. Therefore, the fluorescence signal produced by the binding interaction with dead cell DNA is proportional to cytotoxicity.
The mixture of Hek293 cell suspension and reagents were dispensed at 600cells/6 ul/well in 1536-well tissue culture treated black solid bottom plates using a Multidrop dispenser. After the assay plates were incubated at a 37 C/5% CO2 incubator for 5 hours, 23 nL of compounds dissolved in DMSO, positive and negative controls was transferred to the assay plate by a pintool work station. The plates were incubated at 37 C for 40 hours. The fluorescence intensity were measured at 0h, 8h, 16h, 24h, 32h and 40h time points using ViewLux plate reader during compound treatment.
Potency is the fitted concentration of half-maximal effect.

Structure (SMILES)	Potency
CC1=CC(=O)CC(C)(C)C1(O)/C=C/C(C)=C\C(=O)O (stereo not given)	inactive
CCCCCCCCCCCCCCC[C@H](O)[C@@H](N)CO	21.3 µM (active)
CC1CC(=O)NN=C1c1ccc(NCC(C)(C)NCC(O)COc2cc(Cl)ccc2C#N)cc1 (stereo not given)	inactive
CC1(C)O[C@@H]2C[C@H]3[C@@H]4CCC5=CC(=O)C=C[C@]5(C)[C@H]4[C@@H](O)C[C@]3(C)[C@]2(C(=O)CO)O1	inactive
COC(=O)Nc1nc2ccc(C(=O)c3cccs3)cc2[nH]1	inactive
Oc1ccc(Nc2ccccc2)cc1	inactive
CCOC(=O)C(C)Oc1ccc(Oc2nc3ccc(Cl)cc3o2)cc1 (stereo not given)	inactive
C=CCOC(=O)/C=C\C(=O)OCC=C	inactive
CCCC1C(CC)=CC(CC)=CN1c1ccccc1 (stereo not given)	inactive
Nc1nc(Cl)nc2c1ncn2[C@@H]1O[C@H](CO)[C@@H](O)[C@@H]1F	inactive
CC(=O)N(c1onc(C)c1C)S(=O)(=O)c1ccc(N)cc1	inactive
O=C(NCCCN1CCOCC1)c1ccc(Cl)cc1	inactive
C[Si]1(C)O[Si](C)(C)O[Si](C)(C)O1	inactive
Nc1ccc(Cl)cc1[N+](=O)[O-]	inactive
CCC1(C)CC(=O)NC1=O (stereo not given)	inactive
O=C(CCCCCCCCC#CI)Oc1ccccc1	inactive
NC(=O)Cn1c(=O)cc(CCN2CCN(c3nccc4sccc34)CC2)c2ccc(F)cc21	inactive
O=Cc1c(Cl)cccc1Cl	inactive
CC(=O)OCC(=O)[C@H]1CC[C@H]2[C@@H]3CCC4=CC(=O)CC[C@]4(C)[C@H]3CC[C@]12C	inactive
N#C[C@@H]1C[C@@H]2C[C@@H]2N1C(=O)[C@@H](N)C12CC3CC(CC(O)(C3)C1)C2	inactive

Structure (SMILES)	Potency
CCC(C(=O)OCCOCCN(CC)CC)c1ccccc1 (stereo not given)	inactive
CC(=O)[C@H]1CC[C@H]2[C@@H]3C[C@H](C)C4=CC(=O)CC[C@]4(C)[C@H]3[C@@H](O)C[C@]12C	inactive
C[N+](C)(C)CCOC(N)=O	inactive
CC(=O)[C@H]1CC[C@H]2[C@@H]3C=CC4=CC(=O)CC[C@@]4(C)[C@@H]3CC[C@]12C	inactive
CCc1c2c(nc3ccc(OC(=O)N4CCC(N5CCCCC5)CC4)cc13)-c1cc3c(c(=O)n1C2)COC(=O)[C@]3(O)CC	inactive
CC1CC(O)CC(C)(C)C1 (stereo not given)	inactive
c1cnc2c(n1)CCCC2	43.6 µM (active)
CCOC(=O)/C=C/C(=O)O	inactive
CCCCC(CC)COC(=O)COc1ccc(Cl)cc1C (stereo not given)	inactive
Nc1ccc(C(=O)OCCCOC(=O)c2ccc(N)cc2)cc1	inactive
Cn1c(=O)c2c(ncn2CC(=O)O)n(C)c1=O	inactive
CCCOCCOCCO	inactive
CCCCC(CC)CNCC(CC)CCCC (stereo not given)	inactive
O=C(CCC1CCN(Cc2ccccc2)CC1)c1ccc2c(c1)NCCCC2	inactive
N#C/C(=C1\SCC(c2ccccc2Cl)S1)n1ccnc1 (stereo not given)	inactive
OCCSc1ccccc1	inactive
O=C(O)c1c(O)c(-c2ccccc2)nc2ccccc12	inactive
Cc1cc(O)c2c(O)c3c(O)cccc3cc2c1	inactive
OC/C(Br)=C(\Br)CO	inactive
CCCCC/C(=C\c1ccccc1)CO	48.4 µM (active)
